Holding throughout (experiment): yeast three-hybrid, YBZ-1, SC-Leu-His + 0.5 mM 3-AT, 4 days
What all share (details): tags: N-Gal4 AD-HA kept; label: inside an RPR1-promoter hybrid RNA with tandem MS2 sites; ssRNA

In test [1] the target is PUM1 PUF domain R3-LSR (Homo sapiens, UniProt Q14671 828-1176, C935L;R936S;Q939R). In a few lines: (§1)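 Each repeat of the Pumilio-1 PUF domain was randomized at its three base-contacting residues, and these libraries were co-expressed from a centromeric plasmid with matching RNA elements in strain YBZ-1. After four days on SC-Leu (input) or SC-Leu-His + 0.5 mM 3-AT (selection), the repeat regions were PCR-amplified and Illumina-sequenced. The interaction score compares variant frequency between input and selection as a log change, computed in log2 with a pseudocount of 1 for absent variants.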

For test [2], the target named is PUM1 PUF domain R3-LFA (Homo sapiens, UniProt Q14671 828-1176, C935L;R936F;Q939A). The method, boiled down: as §1
The target in test [3] is PUM1 PUF domain R1-RRK (Homo sapiens, UniProt Q14671 828-1176, S863R;Q867K). The method, boiled down: as §1
Test [4] has as its target PUM1 PUF domain R5-RHG (Homo sapiens, UniProt Q14671 828-1176, C1007R;R1008H;Q1011G). In a few lines:
as §1

Test [5] addresses PUM1 PUF domain R5-PMG (Homo sapiens, UniProt Q14671 828-1176, C1007P;R1008M;Q1011G). The method, boiled down: as §1
For test [6], the target named is T1, PUM1 PUF domain R6-GFA (Homo sapiens, UniProt Q14671 828-1176, N1043G;Y1044F;Q1047A).
T1 sequence: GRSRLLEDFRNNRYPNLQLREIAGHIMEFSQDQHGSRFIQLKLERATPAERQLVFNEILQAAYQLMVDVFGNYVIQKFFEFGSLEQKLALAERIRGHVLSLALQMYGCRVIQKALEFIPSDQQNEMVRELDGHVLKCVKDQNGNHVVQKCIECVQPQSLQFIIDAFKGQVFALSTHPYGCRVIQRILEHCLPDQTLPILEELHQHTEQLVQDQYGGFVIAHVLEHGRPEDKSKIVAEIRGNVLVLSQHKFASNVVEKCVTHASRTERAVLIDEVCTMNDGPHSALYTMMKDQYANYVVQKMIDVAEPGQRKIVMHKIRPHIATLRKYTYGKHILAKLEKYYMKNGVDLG
In a few lines: as §1

The target of test [7] is T2, PUM1 PUF domain R6-MYS (Homo sapiens, UniProt Q14671 828-1176, N1043M;Q1047S).
T2 sequence: T1 sequence with G216M, F217Y, A220S
The method, boiled down:
as §1

Test [8] addresses PUM1 PUF domain R8-RHE (Homo sapiens, UniProt Q14671 828-1176, N1122R;Y1123H;Q1126E). The method, boiled down:
as §1

Test [9] addresses PUM1 PUF domain R7-RML (Homo sapiens, UniProt Q14671 828-1176, S1079R;N1080M;E1083L). In a few lines: as §1
The target in test [10] is PUM1 PUF domain R4-NFS (Homo sapiens, UniProt Q14671 828-1176, H972F;Q975S). In a few lines: as §1

Numbering of substitutions follows the chain as printed.

Regarding “GGCUAGAACUAGUGGAUCCCCCGGCGCCCGGCGGCUCGAGCCCGGGUAAGUGUAAGUAGUCUGCAUGCCGCCGGGCGCCAUGCCUGCAGGUCGACUCUAGAAAACAUG”, the binding signal was 5.61 log2 enrichment (interaction score) in test [1] and 4.36 log2 enrichment (interaction score) in [2]. Turning to “GGCUAGAACUAGUGGAUCCCCCGGCGCCCGGCGGCUCGAGCCCGGGUAAGUGUAAAUCGUCUGCAUGCCGCCGGGCGCCAUGCCUGCAGGUCGACUCUAGAAAACAUG”, the binding signal in test [3] was 2.94 log2 enrichment (interaction score). Regarding “GGCUAGAACUAGUGGAUCCCCCGGCGCCCGGCGGCUCGAGCCCGGGUAAGUGUUAAUAGUCUGCAUGCCGCCGGGCGCCAUGCCUGCAGGUCGACUCUAGAAAACAUG”, the binding signal in test [4] was 5.88 log2 enrichment (interaction score); in test [5], 3.73 log2 enrichment (interaction score). As for “GGCUAGAACUAGUGGAUCCCCCGGCGCCCGGCGGCUCGAGCCCGGGUAAGUGUAAAUUGUCUGCAUGCCGCCGGGCGCCAUGCCUGCAGGUCGACUCUAGAAAACAUG”, the binding signal in test [3] is 2.68 log2 enrichment (interaction score). Regarding “GGCUAGAACUAGUGGAUCCCCCGGCGCCCGGCGGCUCGAGCCCGGGUAAGUGUAAUUAGUCUGCAUGCCGCCGGGCGCCAUGCCUGCAGGUCGACUCUAGAAAACAUG”, the binding signal in test [1] was 4.8 log2 enrichment (interaction score); in test [2], 2.26 log2 enrichment (interaction score). Take “GGCUAGAACUAGUGGAUCCCCCGGCGCCCGGCGGCUCGAGCCCGGGUAAGUGUAAAUAGUCUGCAUGCCGCCGGGCGCCAUGCCUGCAGGUCGACUCUAGAAAACAUG”: the binding signal is 2.92 log2 enrichment (interaction score) in [4]; 2.37 log2 enrichment (interaction score) in test [6]; 4.63 log2 enrichment (interaction score) in test [7]; 0.4 log2 enrichment (interaction score) in test [5]; 2.1 log2 enrichment (interaction score) in test [8]. As for “GGCUAGAACUAGUGGAUCCCCCGGCGCCCGGCGGCUCGAGCCCGGGUAAGUGUCAAUAGUCUGCAUGCCGCCGGGCGCCAUGCCUGCAGGUCGACUCUAGAAAACAUG”, in test [4], the binding signal was 5.64 log2 enrichment (interaction score).

Turning to “GGCUAGAACUAGUGGAUCCCCCGGCGCCCGGCGGCUCGAGCCCGGGUAAGUUUAAAUAGUCUGCAUGCCGCCGGGCGCCAUGCCUGCAGGUCGACUCUAGAAAACAUG”, the binding signal in test [9] is 2.71 log2 enrichment (interaction score). Take “GGCUAGAACUAGUGGAUCCCCCGGCGCCCGGCGGCUCGAGCCCGGGUAAGCGUAAAUAGUCUGCAUGCCGCCGGGCGCCAUGCCUGCAGGUCGACUCUAGAAAACAUG”: the binding signal in [8] was 3.02 log2 enrichment (interaction score). “GGCUAGAACUAGUGGAUCCCCCGGCGCCCGGCGGCUCGAGCCCGGGUAAGUGUAUAUAGUCUGCAUGCCGCCGGGCGCCAUGCCUGCAGGUCGACUCUAGAAAACAUG”: the binding signal in test [10] is 3.51 log2 enrichment (interaction score).

Source of the values: article PMC8384837, “Expanding the binding specificity for RNA recognition by a PUF domain”.
